Common to all, as to settings: mRNA level, 48 h; actives raise or lower the signal
Read-out in experiment [1]: Paternally Expressed 10 (PEG10), PEG10 (gene 23089)
Put plainly: LTEA_HepaRG_PEG10: Life Technologies and Expression Analysis (LTEA) Assay for Paternally Expressed 10 (PEG10) using HepaRG (AID 2283520). An outline of the steps:
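Differentiated HepaRG cells, plated 48 h then switched to serum-free induction medium, were exposed in duplicate for 48 h to eight half-log concentrations topping at 100 uM in 0.5% DMSO. PEG10 mRNA was quantified by TaqMan qRT-PCR, normalised to ACTB, GAPDH and POLR2A.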

Read-out in experiment [2]: Nuclear factor NF-kappa-B p105 subunit (Homo sapiens) (UniProt P19838)
Put plainly: LTEA_HepaRG_NFKB1: Life Technologies and Expression Analysis (LTEA) Assay for Nuclear Factor Kappa B Subunit 1 (NFKB1) using HepaRG (AID 2283521). An outline of the steps:
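Differentiated human HepaRG cells were exposed for 48 h in serum-free induction medium to eight concentrations (top 100 uM, half-log steps, 0.5% DMSO), in duplicate. NFKB1 mRNA was measured by TaqMan qRT-PCR, normalized to ACTB/GAPDH/POLR2A, and fitted bidirectionally against DMSO.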

Read-out in experiment [3]: Protein phosphatase 2A (PPP2R4), PTPA (gene 5524)
Put plainly: LTEA_HepaRG_PPP2R4: Life Technologies and Expression Analysis (LTEA) Assay for Protein phosphatase 2A (PPP2R4) using HepaRG (AID 2283522). An outline of the steps:
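Differentiated HepaRG cells in serum-free induction medium were exposed in duplicate for 48 h to eight concentrations, top 100 uM with half-log dilutions, in 0.5% DMSO. PPP2R4 mRNA was quantified by TaqMan qRT-PCR, normalized to ACTB, GAPDH and POLR2A.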

Read-out in experiment [4]: Phosphatase and tensin (PTEN), PTEN (gene 5728)
Put plainly: LTEA_HepaRG_PTEN: Life Technologies and Expression Analysis (LTEA) Assay for Phosphatase and tensin (PTEN) using HepaRG (AID 2283523). An outline of the steps: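 Differentiated human HepaRG cells, plated 48 h then switched to serum-free induction medium, were exposed in duplicate for 48 h to eight half-log concentrations up to 100 uM in 0.5% DMSO. PTEN mRNA measured by TaqMan qRT-PCR, normalized to ACTB/GAPDH/POLR2A, bidirectional fit versus DMSO.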

Read-out in experiment [5]: solute carrier (SLC22A1), SLC22A1 (gene 6580)
Put plainly: LTEA_HepaRG_SLC22A1: Life Technologies and Expression Analysis (LTEA) Assay for solute carrier (SLC22A1) using HepaRG (AID 2283524). An outline of the steps: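 Human HepaRG cells were plated 48 h, switched to serum-free induction medium, then exposed in duplicate for 48 h to 8-point half-log series from 100 uM in 0.5% DMSO. SLC22A1 mRNA measured by qRT-PCR, normalized to ACTB/GAPDH/POLR2A, fitted bidirectionally versus DMSO.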

Read-out in experiment [6]: Nuclear factor erythroid 2-related factor 2 (Homo sapiens) (UniProt Q16236)
Put plainly: LTEA_HepaRG_NFE2L2: Life Technologies and Expression Analysis (LTEA) Assay for Nuclear factor erythroid 2-related factor 2 (NFE2L2) Transcription Factor using HepaRG (AID 2283527).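 For outcome: TaqMan qRT-PCR transcript level normalised to ACTB GAPDH and POLR2A housekeeping genes.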 An outline of the steps:
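Differentiated human HepaRG cells in serum-free induction medium were exposed for 48 h to eight concentrations (top 100 uM, half-log dilutions, 0.5% DMSO), in duplicate. NFE2L2 mRNA was quantified by TaqMan qRT-PCR, normalized to ACTB, GAPDH and POLR2A, with bidirectional fitting versus DMSO.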

Read-out in experiment [7]: succinate dehydrogenase complex iron sulfur subunit B (SDHB), SDHB (gene 6390)
Kind of experiment: LTEA_HepaRG_SDHB: Life Technologies and Expression Analysis (LTEA) Assay for succinate dehydrogenase complex iron sulfur subunit B (SDHB) using HepaRG (AID 2283528). An outline of the steps: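 HepaRG, 48 h exposure, 8-pt half-log series from 100 uM in 0.5% DMSO, duplicates. Readout: SDHB mRNA by Fluidigm qRT-PCR vs housekeeping genes; bidirectional fit relative to DMSO.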

Read-out in experiment [8]: Signal transducer and activator of transcription 3 (Homo sapiens) (UniProt P40763)
Put plainly: LTEA_HepaRG_STAT3: Life Technologies and Expression Analysis (LTEA) Assay for Signal transducer and activator of transcription (STAT3) using HepaRG (AID 2283529). An outline of the steps: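 Differentiated human HepaRG cells in serum-free induction medium were exposed in duplicate for 48 h to eight half-log concentrations up to 100 uM in 0.5% DMSO. STAT3 mRNA was quantified by TaqMan qRT-PCR, normalized to ACTB, GAPDH and POLR2A, and fitted bidirectionally against DMSO.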

Read-out in experiment [9]: solute carrier (SLCO1B1), SLCO1B1 (gene 10599)
Put plainly: LTEA_HepaRG_SLCO1B1: Life Technologies and Expression Analysis (LTEA) Assay for solute carrier (SLCO1B1) using HepaRG (AID 2283530). An outline of the steps: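 SLCO1B1 transcript levels were quantified by TaqMan qRT-PCR using three housekeeping genes for normalization. This followed 48 h chemical exposure (100 uM top, half-log, 8 points, 0.5% DMSO) of HepaRG liver cells, with gain or loss fitted relative to DMSO.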

Read-out in experiment [10]: sulfotransferase 2A1 (SULT2A1), SULT2A1 (gene 6822)
Put plainly: LTEA_HepaRG_SULT2A1: Life Technologies and Expression Analysis (LTEA) Assay for sulfotransferase 2A1 (SULT2A1) using HepaRG (AID 2283531). An outline of the steps: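 Expression change of SULT2A1, by qRT-PCR with three housekeeping-gene normalization, was scored bidirectionally versus DMSO. Cells: differentiated HepaRG, dosed in duplicate for 48 h across 8 points, highest 100 µM, half-log dilution, 0.5% DMSO.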

Read-out in experiment [11]: Transforming Growth Factor (TGFA), TGFA (gene 7039)
Kind of experiment: LTEA_HepaRG_TGFA: Life Technologies and Expression Analysis (LTEA) Assay for Transforming Growth Factor (TGFA) using HepaRG (AID 2283532). An outline of the steps: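 Differentiated human HepaRG cells, plated 48 h then switched to serum-free induction medium, were exposed in duplicate for 48 h to 8-point half-log series from 100 uM in 0.5% DMSO. TGFA mRNA measured by qRT-PCR, normalized to ACTB/GAPDH/POLR2A, bidirectional fit versus DMSO.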

Read-out in experiment [12]: Transforming Growth Factor (TGFB1), TGFB1 (gene 7040)
Kind of experiment: LTEA_HepaRG_TGFB1: Life Technologies and Expression Analysis (LTEA) Assay for Transforming Growth Factor (TGFB1) Transporter using HepaRG (AID 2283533). An outline of the steps:
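TGFB1 transcript measured by qRT-PCR with normalisation to three housekeeping genes (ACTB, GAPDH, POLR2A); human HepaRG line treated in duplicate for 48 hr with an 8-point series topping at 100 uM, 0.5% DMSO vehicle, bidirectionally fitted.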

Read-out in experiment [13]: TIMP1, TIMP1 (gene 7076)
Kind of experiment: LTEA_HepaRG_TIMP1: Life Technologies and Expression Analysis (LTEA) Assay for TIMP1 using HepaRG (AID 2283534). An outline of the steps: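 Bidirectional change in TIMP1 transcript versus 0.5% DMSO, measured by TaqMan qRT-PCR with three housekeeping genes for normalization. HepaRG human liver cells dosed 48 h in duplicate, top concentration 100 uM with half-log dilutions.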

Read-out in experiment [14]: Tumor necrosis factor receptor 1 (TNFRSF1A), TNFRSF1A (gene 7132)
Kind of experiment: LTEA_HepaRG_TNFRSF1A: Life Technologies and Expression Analysis (LTEA) Assay for Tumor necrosis factor receptor 1 (TNFRSF1A) using HepaRG (AID 2283535). An outline of the steps: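 mRNA measured by qRT-PCR (TaqMan, Fluidigm arrays) against ACTB/GAPDH/POLR2A housekeepers after 48 h chemical exposure of HepaRG cells. Top concentration 100 uM, half-log 8-point series, duplicates; vehicle 0.5% DMSO, both fit directions.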

Read-out in experiment [15]: Thyroid Hormone Responsive (THRSP), THRSP (gene 7069)
Put plainly: LTEA_HepaRG_THRSP: Life Technologies and Expression Analysis (LTEA) Assay for Thyroid Hormone Responsive (THRSP) using HepaRG (AID 2283536). An outline of the steps: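 Differentiated human HepaRG cells were exposed in duplicate for 48 h in serum-free induction medium to eight concentrations (top 100 uM, half-log steps, 0.5% DMSO). Expression was quantified by TaqMan qRT-PCR, normalized to ACTB, GAPDH and POLR2A, with bidirectional fitting against DMSO.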

Read-out in experiment [16]: Cellular tumor antigen p53 (Homo sapiens) (UniProt P04637)
Put plainly: LTEA_HepaRG_TP53: Life Technologies and Expression Analysis (LTEA) Assay for Tumor Protein P53 (TP53) using HepaRG (AID 2283537). An outline of the steps:
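HepaRG, 48 h exposure, top 100 uM, half-log 8-point, 0.5% DMSO vehicle, duplicates. Read: TP53 mRNA by TaqMan qRT-PCR, normalised to ACTB/GAPDH/POLR2A; bidirectional fit vs DMSO.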

Read-out in experiment [17]: UDP glucuronosyltransferase (UGT1A1), UGT1A1 (gene 54658)
Kind of experiment: LTEA_HepaRG_UGT1A1: Life Technologies and Expression Analysis (LTEA) Assay for UDP glucuronosyltransferase (UGT1A1) using HepaRG (AID 2283538). An outline of the steps:
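Differentiated human HepaRG cells in serum-free induction medium were exposed in duplicate for 48 h to eight half-log concentrations up to 100 uM in 0.5% DMSO. UGT1A1 mRNA was quantified by TaqMan qRT-PCR, normalized to ACTB, GAPDH and POLR2A, and fitted bidirectionally against DMSO.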

Read-out in experiment [18]: UDP glucuronosyltransferase (UGT1A6), UGT1A6 (gene 54578)
Kind of experiment: LTEA_HepaRG_UGT1A6: Life Technologies and Expression Analysis (LTEA) Assay for UDP glucuronosyltransferase (UGT1A6) using HepaRG (AID 2283539). An outline of the steps: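 Expression was quantified by TaqMan qRT-PCR on Fluidigm arrays with ACTB/GAPDH/POLR2A normalization and bidirectional fitting against 0.5% DMSO. HepaRG cells (~100,000/well) were treated in duplicate for 48 h at eight half-log concentrations up to 100 uM in serum-free induction medium.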

Read-out in experiment [19]: Pyruvate Dehydrogenase Kinase 4 (PDK4), PDK4 (gene 5166)
Kind of experiment: LTEA_HepaRG_PDK4: Life Technologies and Expression Analysis (LTEA) Assay for Pyruvate Dehydrogenase Kinase 4 (PDK4) using HepaRG (AID 2283525). An outline of the steps:
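Differentiated human HepaRG cells, pre-cultured 48 h, were exposed in duplicate for 48 h in serum-free induction medium to eight half-log concentrations up to 100 uM in 0.5% DMSO. PDK4 mRNA was quantified by qRT-PCR, normalized to ACTB, GAPDH and POLR2A, bidirectional fitting versus DMSO.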

Calls of active or inactive are those of the source. Rule for the calls: active = hit-call score of the fitted dose curve at least 0.9, where 1 is the maximum; inactive = score below 0.9.

Sequence of Nuclear factor erythroid 2-related factor 2 (Homo sapiens) (Q16236 whole entry, looked up): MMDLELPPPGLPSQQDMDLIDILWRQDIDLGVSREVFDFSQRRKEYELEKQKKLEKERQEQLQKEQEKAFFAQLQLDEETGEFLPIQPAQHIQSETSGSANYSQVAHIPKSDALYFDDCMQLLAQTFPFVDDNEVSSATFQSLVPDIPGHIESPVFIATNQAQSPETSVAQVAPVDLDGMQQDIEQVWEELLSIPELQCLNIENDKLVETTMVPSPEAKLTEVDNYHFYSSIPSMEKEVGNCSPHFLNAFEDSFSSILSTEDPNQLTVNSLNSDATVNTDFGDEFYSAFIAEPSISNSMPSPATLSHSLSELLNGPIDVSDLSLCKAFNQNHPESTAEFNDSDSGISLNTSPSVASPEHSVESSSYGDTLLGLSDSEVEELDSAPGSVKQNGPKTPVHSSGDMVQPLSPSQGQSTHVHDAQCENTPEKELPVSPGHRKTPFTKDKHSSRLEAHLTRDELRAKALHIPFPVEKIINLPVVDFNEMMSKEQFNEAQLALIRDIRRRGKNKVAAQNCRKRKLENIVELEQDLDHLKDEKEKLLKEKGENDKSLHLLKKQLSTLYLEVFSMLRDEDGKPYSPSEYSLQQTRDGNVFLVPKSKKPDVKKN
Sequence of Cellular tumor antigen p53 (Homo sapiens) (P04637 whole entry, looked up): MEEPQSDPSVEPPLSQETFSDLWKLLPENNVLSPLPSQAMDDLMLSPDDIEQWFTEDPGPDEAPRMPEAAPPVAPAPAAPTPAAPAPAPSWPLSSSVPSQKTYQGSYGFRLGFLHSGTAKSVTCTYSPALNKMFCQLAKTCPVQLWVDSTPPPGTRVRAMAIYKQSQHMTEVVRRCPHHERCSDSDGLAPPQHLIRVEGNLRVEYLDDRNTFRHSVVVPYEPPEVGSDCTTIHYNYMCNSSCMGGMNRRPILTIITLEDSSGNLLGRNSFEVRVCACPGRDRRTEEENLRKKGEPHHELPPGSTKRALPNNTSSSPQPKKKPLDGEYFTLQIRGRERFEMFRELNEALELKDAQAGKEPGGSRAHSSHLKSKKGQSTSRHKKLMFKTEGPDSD
Sequence of Nuclear factor NF-kappa-B p105 subunit (Homo sapiens) (P19838 whole entry, looked up): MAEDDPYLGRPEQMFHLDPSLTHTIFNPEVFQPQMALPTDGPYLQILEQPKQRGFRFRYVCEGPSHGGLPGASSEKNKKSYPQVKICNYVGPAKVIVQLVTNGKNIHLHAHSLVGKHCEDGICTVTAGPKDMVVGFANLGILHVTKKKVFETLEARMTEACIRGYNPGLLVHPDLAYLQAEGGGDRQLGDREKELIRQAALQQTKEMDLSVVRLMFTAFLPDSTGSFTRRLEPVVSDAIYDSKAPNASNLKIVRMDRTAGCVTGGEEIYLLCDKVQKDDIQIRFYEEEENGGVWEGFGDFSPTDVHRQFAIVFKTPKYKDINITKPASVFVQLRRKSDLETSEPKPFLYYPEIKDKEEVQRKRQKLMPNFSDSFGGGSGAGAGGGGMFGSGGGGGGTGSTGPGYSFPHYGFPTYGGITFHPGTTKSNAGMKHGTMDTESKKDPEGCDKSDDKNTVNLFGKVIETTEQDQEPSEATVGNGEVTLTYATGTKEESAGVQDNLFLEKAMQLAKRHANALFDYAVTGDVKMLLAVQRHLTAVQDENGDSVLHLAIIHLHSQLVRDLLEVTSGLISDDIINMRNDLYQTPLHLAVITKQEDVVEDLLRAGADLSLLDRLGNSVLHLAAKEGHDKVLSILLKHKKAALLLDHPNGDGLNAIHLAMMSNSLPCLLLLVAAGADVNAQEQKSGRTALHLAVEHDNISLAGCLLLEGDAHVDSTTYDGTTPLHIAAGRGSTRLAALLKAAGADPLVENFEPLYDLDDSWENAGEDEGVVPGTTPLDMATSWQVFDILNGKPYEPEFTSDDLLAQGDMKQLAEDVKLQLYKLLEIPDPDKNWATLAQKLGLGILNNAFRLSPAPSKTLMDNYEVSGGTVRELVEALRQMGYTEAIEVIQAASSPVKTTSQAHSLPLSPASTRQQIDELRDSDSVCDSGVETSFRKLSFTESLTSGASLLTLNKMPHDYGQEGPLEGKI
Sequence of Signal transducer and activator of transcription 3 (Homo sapiens) (P40763 whole entry, looked up): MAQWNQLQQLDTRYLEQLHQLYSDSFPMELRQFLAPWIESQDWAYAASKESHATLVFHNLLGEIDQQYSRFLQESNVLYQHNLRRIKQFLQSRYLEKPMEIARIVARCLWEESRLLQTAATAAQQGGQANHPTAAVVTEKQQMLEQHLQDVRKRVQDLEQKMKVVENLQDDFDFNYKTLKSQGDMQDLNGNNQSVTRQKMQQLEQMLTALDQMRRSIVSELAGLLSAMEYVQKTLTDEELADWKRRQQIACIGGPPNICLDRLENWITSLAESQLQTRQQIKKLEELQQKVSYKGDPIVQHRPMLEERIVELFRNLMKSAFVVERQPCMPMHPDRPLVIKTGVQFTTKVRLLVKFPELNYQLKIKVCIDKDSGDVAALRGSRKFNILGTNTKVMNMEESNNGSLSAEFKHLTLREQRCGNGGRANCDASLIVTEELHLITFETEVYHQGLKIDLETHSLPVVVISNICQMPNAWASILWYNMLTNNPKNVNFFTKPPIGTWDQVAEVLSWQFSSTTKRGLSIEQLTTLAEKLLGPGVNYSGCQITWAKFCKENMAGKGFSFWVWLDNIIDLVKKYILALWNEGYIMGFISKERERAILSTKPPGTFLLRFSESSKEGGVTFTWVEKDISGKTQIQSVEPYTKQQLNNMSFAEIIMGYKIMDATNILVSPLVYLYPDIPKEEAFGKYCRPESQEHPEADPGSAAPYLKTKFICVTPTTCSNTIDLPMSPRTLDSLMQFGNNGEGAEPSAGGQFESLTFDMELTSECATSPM

For the compound `Clc1ccccc1C(c1ccccc1)(c1ccccc1)n1ccnc1`, the outcome in [1], in [2], in experiment [8], in experiment [13] and in experiment [14] was inactive. In addition, the AC50 is 92.2 µM (active) in experiment [3]; 87.2 µM (active) in experiment [4]; 23.1 µM (active) in [5]; 14.5 µM (active) in experiment [6]; 90.5 µM (active) in [7]; 23.7 µM (active) in [9]. In addition, the AC50 in experiment [10] is 23.3 µM (active); in experiment [11], 23.2 µM (active); in experiment [12], 91.9 µM (active); in [15] it was 29.9 µM (active); in experiment [16], 28 µM (active); in experiment [17], 28 µM (active). Also, in [18], the AC50 was 15.8 µM (active).

In the case of `CC1(C)NC(=O)N(c2ccc([N+](=O)[O-])c(C(F)(F)F)c2)C1=O`, the half-maximal activity concentration (AC50) in [1] was 15.7 µM (active); in experiment [5] it was 74.3 µM (active); in experiment [7] it was 50 µM (active); in experiment [9], 69.3 µM (active); in [10], 84.1 µM (active); in experiment [11], 50 µM (active). Further, in [16], the AC50 was 78.2 µM (active). Moreover, the call in experiment [3], in experiment [4], in [6], in experiment [12], in [13] and in [14] was inactive. The outcome in [15], in experiment [17] and in experiment [18] was inactive.

As for `Oc1ccccc1`, the compound was called inactive in experiment [1], in experiment [3], in experiment [4], in [5], in [19] and in experiment [6]. For the same compound, the compound was called inactive in [7], in experiment [9], in experiment [10], in experiment [11], in experiment [12] and in experiment [13]. For the same compound, the call in experiment [14], in experiment [15], in [16], in [17] and in experiment [18] was inactive.

One may read the AC50 as the midpoint of the concentration-response curve, whichever way the signal moves.

These data come from PubChem BioAssay (EPA / NIEHS).
